Only some compounds are listed: those with a hit (about 5.7% of all), similar ones and a draw of the others.
KB-3-1 cytotox: qHTS assay for MDR1-selective chemotherapeutics: Primary screen using the parental adenocarcinoma cell KB-3-1; KB-3-1 viability, CellTiter-Glo ATP luminescence, 72 h; Potency, µM (highest dose often 46.1 µM), actives largely listed as cytotoxic; actives 1.4% (n = 400,000); AID 1347075, 2019; also: nearly all actives have a fitted effect of over 60% in size
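Here the drug-naive KB-3-1 line serves as comparator for MDR sub-line selectivity; cells received compound titrations, 72 h at 37 °C, then CellTiter-Glo readout.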
HT1080NT lethal: qHTS for induction of synthetic lethality in tumor cells producing 2HG: qHTS for the HT-1080-NT fibrosarcoma cell line; AID 686970, 2013; Potency, µM (top dose mostly 46.1 µM), for inactives: at the highest dose activity, negative = less viability, hits mostly cytotoxic; actives 1.6% (n = 360,000); HT-1080-NT fibrosarcoma viability, CellTiter-Glo ATP luminescence, 48 h;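 also: NT is the 2HG producing partner of a matched IDH1 knockdown line; 0% = DMSO-treated cells and -100% = media-only wells without cells; nearly all actives have a fitted effect of over 55% in size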
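Read-out is CellTiter-Glo luminescence after 10 minutes at room temperature, following 48 hours' compound treatment of HT-1080-NT cells (750 cells/well, RPMI, 5% FBS, 37 degrees C).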
KB-V1 cytotox: qHTS assay for MDR1-selective chemotherapeutics: Primary screen using the drug-selected MDR subline cells KB-V1; Potency, µM (titrated, usually from 46.1 µM), actives largely listed as cytotoxic; actives 3.4% (n = 400,000); KB-V1 MDR cells viability, CellTiter-Glo, 72 h; also: nearly all actives have a fitted effect of over 60% in size
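Readout: CellTiter-Glo luminescence, 10 min after addition. Cells: KB-V1 MDR subline, 72 h at 37 degrees C with compound. Analysis: corrected, normalized data fitted to concentration-effect curves.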
HT1080 IDH1KD tx: qHTS for induction of synthetic lethality in tumor cells producing 2HG: qHTS for the HT-1080-IDH1KD cell line; HT-1080 IDH1 knockdown viability, ATP luminescence, 48 h; Potency, µM (doses to about 46.1 µM), without a hit: at the highest dose activity, negative = toxicity, actives largely listed as cytotoxic; actives 2% (n = 360,000); AID 686971, 2013;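 also: 0% = DMSO wells and -100% = cell-free medium wells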
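% activity derives from luminescence (CellTiter-Glo), normalised to DMSO and no-cell wells. HT-1080-IDH1KD cells, 750/well, had 48 h compound exposure at 37 °C.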
Active calls of the source: *; i = inactive; ? = inconclusive; / = no result given; ! = repeats disagree. Calls follow the shape of the dose curve; as a rule, active = well fitted curve in the direction sought with a large enough effect; inconclusive = small, poorly fitted or top-dose-only effect, or another doubt; inactive = no such curve, though single readings can be large; an effect the other way counts as inactive or inconclusive. Unless noted, % is scaled to controls: 0 for no effect and ±100 for the full control effect; potency is read from the fitted curve at half-maximal effect.

SMILES	KB-3-1 cytotox	HT1080NT lethal	KB-V1 cytotox	HT1080 IDH1KD tx
c1ccc2c(CN3CCCCCC3)c[nH]c2c1	15µM*	-6%	i	-20%
COc1ccccc1-c1nn2c(=O)cc(CN3CCN(C(=O)COc4ccccc4Cl)CC3)nc2s1	i	/	i	/
CCOC(=O)C1(CCc2ccccc2)CCN(Cc2ccc(NC(C)=O)cc2)CC1	i	-2%	i	-4%
COC(=O)C1=C(c2ccc(-c3ccccc3)c(F)c2)C[C@@H]2CC[C@H]1N2C(=O)NCCOc1ccccc1Cl	?	-25%	21µM*	-17%
Clc1cccc(N2Cc3cc(-c4ccccc4)ccc3-n3nncc3C2)c1	?	10µM*	i	10µM*
c1ccc(CCCN2CCN(CCOC(c3ccccc3)c3ccccc3)CC2)cc1	?	23µM*	10µM*	23µM*
COc1ccc2c3c1OC1C(=O)CC[C@@]4(O)[C@@H](C2)N(C)CC[C@]314 (stereo not given in full)	?	?	i	21µM*
CCC1C(c2cc(OC)c(OC)c(OC)c2)c2cc3c(cc2OC1N1CCCC1)OCO3 (stereo not given)	4.1µM*	?	5.2µM*	?
COc1cc2c(cc1O)C[C@H]1c3c(cc(O)c(OC)c3-2)CCN1C	i	22%	i	2%
O=c1[nH]c2ccccc2n1C1CCN(C(c2ccccc2)c2nnnn2-c2ccc3c(c2)OCCO3)CC1 (stereo not given)	?	?	16µM*	?
O=c1c2ccccc2nc(/C=C\c2ccccc2F)n1-c1ccc(O)cc1	i	/	i	/
CN(C(=O)CNC(=O)OCc1ccccc1)c1ccc(Br)cc1C(=O)c1ccccc1Cl	2.3µM*	?	3.7µM*	?
Cc1oc(-c2cccs2)nc1CSCC(=O)N1CCC2(CC1)OCCO2	i	2%	10µM*	-3%
O=C1NC(=O)N(c2cccc(Br)c2)C(=O)/C1=C/c1ccsc1	i	?	i	23µM*
CCN(CC)C(=O)c1ccc(NC(=O)CCCSc2ccccc2)cc1	i	12%	i	0%
O=C(COc1cccc(Cl)c1)N1CCN(CCc2ccncc2)CC1	i	/	i	/
CC(N)c1cccc(Cl)c1Cl (stereo not given)	/	7%	/	16%
Cc1ccc(C(O)(c2ccc(C)c(C)c2)C2CN3CCC2CC3)cc1C (stereo not given)	?	?	i	?
CCOC(=O)[C@]12Cc3cc(OC)ccc3[C@H]1N(C1CCCCC1)C(=O)c1ccccc12	3.3µM*	2.6µM*	2.3µM*	2.3µM*
Cc1nn(Cc2ccccc2)c(Cl)c1C(=O)OCC(=O)Nc1cccc2ccccc12	?	-7%	16µM*	-2%
O=P(O)(Oc1ccccc1)OC(c1ccccc1)C(F)(F)C(F)(F)F (stereo not given)	i	12%	i	0%
Fc1ccc(C(OCCN2CCN(CCCc3ccccc3)CC2)c2ccc(F)cc2)cc1	?	/	16µM*	/
CN1CCc2cc(O)cc3c2[C@H]1Cc1ccc(O)c(O)c1-3	i	8.2µM*	i	5.8µM*
O=c1[nH]c(=O)n(Cc2ccc(F)cc2)c(O)c1/C=N/Nc1ccccc1	i	2.3µM*	i	2.3µM*
Cc1nnc(NC(=O)c2cccn(Cc3cccc([N+](=O)[O-])c3)c2=O)s1	i	/	i	/
Cc1c(N=Nc2c(O)n(Cc3ccccc3)c(=O)[nH]c2=O)c(=O)n(-c2ccccc2)n1C	i	-14%	3.7µM*	?
Cc1ccc(-c2nc3ccccc3c(=O)n2-c2ccc(O)cc2)cc1	i	0%	i	2%
CCC12CN3CC(CC)(CN(C1)C3c1ccccn1)C2=O (stereo not given)	i	/	i	/
